Compounds with a hit are over-represented: about 19% of the library has one in this group of screens.
HT1080 IDH1KD tx: HT-1080 IDH1 knockdown cell toxicity (counter line). HT-1080 IDH1 knockdown viability, ATP luminescence, 48 h. Potency, µM (doses to about 46.1 µM), actives largely listed as cytotoxic. 360,000 compounds, 2% hits
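Using the IDH1-knockdown HT-1080 line run in the same batch and compound series as the NT line, viability after 48 h at 37 °C was determined by CellTiter-Glo luminescence and expressed as % activity.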
DT40 TDP1 no CPT: qHTS for Inhibitors of human tyrosyl-DNA phosphodiesterase 1 (TDP1): qHTS in cells in absence of CPT; DT40 Tdp1-/- hTDP1 cells, no CPT, ATP luminescence, 48 h; Potency, µM (series often up to 46.2 µM), most hits filed as inhibitors; 420,000 compounds, 15% hits; AID 686978, 2013; further: nearly all actives have a fitted effect of over 55% in size
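Seeded 400 DT40-hTDP1 cells/well (vehicle DMSO, no 20 nM CPT); pinned compounds; ≥48 hr at 37 °C; CellTiter-Glo luminescence as viability measure.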
IL-1B inflam inh: inflammasome signaling inhibition, IL-1 beta readout | AID 743279 | activity change, % at 57.5 µM | THP-1 LPS/ATP IL-1B secretion, AlphaLISA, 16 h; stronger effect = lower value | 360,000 compounds, 4.7% hits; in the data active means activity change below about -50%; inconclusive means mostly about -30% to -49%
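Secreted IL-1B measured by AlphaLISA bead assay after 16 h compound exposure of THP-1 cells; compounds (final up to 57.5 uM) added 1 h before LPS (250 ng/mL) and ATP (1.25 mM) stimulation; lower signal means less secretion.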
TDP1 cell CPT: growth inhibition of DT40 Tdp1-/-;hTDP1 cells with camptothecin (screen for TDP1 inhibitors); chicken DT40 Tdp1-/-;hTDP1 cells + 20 nM CPT, ATP luminescence, 48 h; Potency, µM (series often up to 46.2 µM), actives largely listed as inhibitors; 420,000 compounds, 12% hits; further: nearly all actives have a fitted effect of over 55% in size
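Chicken DT40 Tdp1-/- cells complemented with human TDP1, 400 cells/well, exposed to compounds plus 20 nM camptothecin for at least 48 h at 37 C; viability read as ATP content by CellTiter-Glo luminescence.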
HT1080-NT tox: kills 2HG-producing HT-1080-NT fibrosarcoma cells | HT-1080-NT fibrosarcoma viability, CellTiter-Glo ATP luminescence, 48 h | 360,000 compounds, 1.6% hits | Potency, µM (highest dose often 46.1 µM), hits mostly cytotoxic;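 further: NT is the 2HG producing partner of a matched IDH1 knockdown line; nearly all actives have a fitted effect of over 55% in size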
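750 cells/well, RPMI + 5% FBS; 2 h settle, compound pin-transfer, 48 h at 37 degrees C. CellTiter-Glo 10 min RT, luminescence. Normalized to DMSO and media-only wells.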
Hits are given with their value; . = inactive; ? = inconclusive; / = no result given; [ ] = remark or other dose. Unless noted, the call rests on the fitted dose curve; in most records, active means well fitted curve in the direction sought with a large enough effect; inconclusive means small, poorly fitted or top-dose-only effect, or another doubt; inactive means no such curve, though single readings can be large; an effect the other way counts as inactive or inconclusive.

SMILES	HT1080 IDH1KD tx	DT40 TDP1 no CPT	IL-1B inflam inh	TDP1 cell CPT	HT1080-NT tox
O=C(Cn1ncc2c3ccccc3n(Cc3ccccc3)c2c1=O)NC1CCCC1	.	.	.	.	.
CC(C)COc1ccc(C(=O)Nc2cc(S(=O)(=O)N3CCOCC3)ccc2N2CCCC2)cc1	.	26µM	.	16µM	.
COc1ccc(-c2cnc3c(NC(C)=O)cc(-c4ccc(C(=O)N5CCOCC5)cc4)cn23)cc1OC	.	23µM	?	?	?
COc1cc(C)ccc1S(=O)(=O)NC(=O)Cn1nnc(COc2ccc3c(c2)CCCC3)c1C	.	.	.	.	.
COc1cc(C(=S)N2CCCC2)cc(OC)c1OS(=O)(=O)c1ccc(NC(C)=O)cc1	.	?	.	?	.
Nn1c(N2CCCCC2)nc2ccccc21	.	.	.	.	.
Cc1ccc2cccc(OC(=O)c3c(F)cccc3Cl)c2n1	.	.	.	.	?
Cc1sc2nc(CN3CCCCC3)nc(Cl)c2c1C	.	16µM	-103	?	.
O=C(O)CCC(=O)NNc1ccccc1[N+](=O)[O-]	.	.	.	.	.
CC1CC(C)CN(Cc2nc(N)nc(Nc3ccc4ccccc4c3)n2)C1 (centres undefined)	?	21µM	?	23µM	?
COc1cc(OC)c(/C=C/c2ccccn2)c(OC)c1	/	2.82µM	/	3.16µM	/
CCC(OC(=O)C(CC(C)C)NC(=O)c1ccccc1)C(=O)Nc1nnc(C)s1 (centres undefined)	.	5.8µM	.	?	.
O=C1N[C@@H](Cc2c[nH]c3ccccc23)C(=O)N[C@H]1Cc1c[nH]c2ccccc12	/	.[9.04 µM]	/	.[9.04 µM]	/
CC1CC(OC(=O)C(O)c2ccccc2)CC(C)(C)C1 (centres undefined)	/	7.5µM	/	?	/
COc1ccc(C2c3c(ncn(CCCO)c3=N)Oc3ccc4ccccc4c32)cc1 (centres undefined)	21µM	15µM	-96	21µM	21µM
O=S1(=O)N[C@@H](Cc2ccccc2)COc2cccc(N3CCC[C@H]3CO)c21	.	?	.	?	.
COc1ccc([C@H]2C(C#N)=C([S-])N[C@](C)(O)[C@@H]2[n+]2ccccc2)cc1	.	.	.	.	.
Nc1ccn([C@@H]2O[C@H](CNCc3ccc(C#CCCO)cc3)[C@@H](O)[C@H]2O)c(=O)n1	.	?	.	.	.
CCOC(=O)c1cc(-c2ccc(OC)cc2)n(CCC(=O)NCCc2ccccc2)c1C	/	18.4µM	/	20.6µM	/
CCN1CCN(C(=O)c2ccc(-c3nc4ccccc4s3)s2)CC1	.	?	.	.	.
Cc1c(N=NC2=C(O)CC(C)(C)CC2=O)c(=O)n(-c2ccccc2)n1C	.	?	.	?	.
CCCCN1C(=O)C(O)(CC(=O)c2ccc(C)cc2C)c2cc(Br)ccc21 (centres undefined)	/	16.4µM	/	16.4µM	/
O=C(CS(=O)c1ccc(C(F)(F)F)cc1[N+](=O)[O-])Oc1ccccc1 (centres undefined)	16µM	4.6µM	-114	5.8µM	16µM
CC(C)(C)OC(=O)N1CCC(C(=O)Nc2ccc(C(=O)NC3CC3)cc2)CC1	.	.	.	.	.
Cc1ccc(-n2nc(C)c3c(C)cc(=O)n(CC(=O)Nc4ccc(Br)cc4F)c32)cc1	/	.	/	.	/
SMILES	HT1080 IDH1KD tx	DT40 TDP1 no CPT	IL-1B inflam inh	TDP1 cell CPT	HT1080-NT tox
C/C=C/CSc1nc2c(c(=O)[nH]c(=O)n2C)n1CCC	.	?	.	.	.
Cc1cc(C)c(S(=O)(=O)Nc2ccc3oc4c(c3c2)CCCC4)cc1C	/	?	/	16µM	/
COc1ccc(N(CC(=O)Nc2ccc3c(c2)OCO3)S(=O)(=O)c2ccccc2)cc1OC	.	?	.	?	.
O=C(CSc1ccc(-c2cccnc2)nn1)Nc1ccc(F)c(F)c1	.	?	.	?	?
OCCNc1nc(-c2ccccc2)nc2c1oc1ccccc12	.	?	.	?	.
COc1cccc(Nc2ncnc3onc(-c4ccccc4OC)c23)c1	.	.	.	?	.
Cc1ccccc1OCC(=O)OCC(=O)NCc1ccco1	.	.	.	.	.
Cc1cc2ncn(C(=O)N3CCCCCC3)c2cc1C	.	.	.	.	.
COc1ccc(/C=C(\NC(=O)c2cccs2)C(=O)Nc2cccc3ccccc23)cc1OC	.	18.4µM	.	?	.
N#CCCn1c(=O)c(-c2cccs2)nc2cnc(Oc3ccccc3)nc21	/	?	/	.	/
COc1cc(-c2cc(C(=O)Nc3ccc(S(=O)(=O)NCc4ccco4)cc3)c3ccccc3n2)cc(OC)c1OC	.	2.91µM	.	4.61µM	.
C#CCOc1ccc(CNC[C@H]2O[C@@H](n3cnc4c(N)ncnc43)[C@H](O)[C@@H]2O)cc1	.	?	.	?	.
CCc1ccc(NC(=O)CN(c2cccc(C)c2)S(C)(=O)=O)cc1	.	?	.	?	.
Clc1cccc(N/N=C/c2ccncc2)c1	.	?	-52.7	.	.
C/C(=N/NC(=O)CNC(=O)CCc1ccccc1)c1ccc(Cl)c(Cl)c1	.	?	.	.	.
O=C(NOC(=O)c1ccccc1)c1ccccc1	.	23.1µM	.	?	.
CC(=O)n1cc(C=O)c2ccccc21	/	.	/	.	/
CN(CCNC(=O)c1c[nH]c2c1ccc1ccccc12)CCNC(=O)c1c[nH]c2c1ccc1ccccc12	?	?	.	23µM	?
COc1cc2c(cc1OC)C(c1ccccc1N)=NCC2	.	21µM	.	?	.
Cc1ccc(C)c(CN2CCC(CNC(=O)Nc3cccc(Cl)c3C)CC2)c1	.	?	-65	?	.
COc1ccc(CCNC(=O)CSc2cc(=O)n(C)c3ccccc23)cc1OC	/	.	/	.	/
COc1ccc(-c2ccc3c(c2)S(=O)(=O)c2cccc(C(=O)NC4CCCC4)c2C3=O)cc1OC	.	.	.	.	.
Cc1ccc(C)c(-n2nnnc2SCC(=O)NCCC2=CCCCC2)c1	.	?	.	.	.
COc1cccc(N2CC(NC(=O)/C=C\c3ccc4c(c3)OCO4)CC2=O)c1 (centres undefined)	/	.	/	.	/
CCOC(=O)c1sc2ncn(CC(=O)Nc3ccc(C)cc3C)c(=O)c2c1C	/	.	/	.	/
SMILES	HT1080 IDH1KD tx	DT40 TDP1 no CPT	IL-1B inflam inh	TDP1 cell CPT	HT1080-NT tox
CCCn1c2ccccc2c2cnn(CC(=O)NC3CCCC(C)C3C)c(=O)c21 (centres undefined)	.	2.06µM	.	?	.
CCOc1ccccc1C(=O)N(Cc1ccccc1)Cc1cc2cc3c(cc2[nH]c1=O)OCCO3	.	23µM	.	26µM	.
COc1ccccc1N(CC(=O)N/N=C/c1ccc(OCC(=O)NCc2ccco2)cc1)S(=O)(=O)c1ccc(C)cc1	?	13µM	.	?	?
CCCn1c2ccccc2c2cnn(CC(=O)O)c(=O)c21	.	.	.	.	?
c1nc(NC2CCCCCC2)c2[nH]cnc2n1	.	23.1µM	.	10.3µM	.
COc1cc(CNCc2ccc(C(=O)O)cc2)ccc1OCc1ccc(F)cc1	.	.	.	.	.
O=C1c2ccccc2-c2onc3ccc(N4CCCC4)c1c23	?	25.9µM	?	?	?
COc1ccc(CCNC(=O)CN2CCN(c3cccc(Cl)c3)CC2)cc1OC	.	20.6µM	.	20.6µM	.

High-throughput results from PubChem.
